# The whole screen tested about 360,000 compounds, of which about 3,700 (1%) were called active. Roughly 2% stayed inconclusive and do not appear here. The sample holds actives, similar compounds and a random draw of the others, so the mix is not that of the screen.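 How the source made its calls: active means normalized GFP-positive differentiation at or above the plate's own cutoff, the solvent-only control mean plus 3 SD; inconclusive means no clear call, values can overlap the other calls; inactive means the rest.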
# Experiment: induction of myeloid progenitor differentiation, primary screen, cell-based, flow cytometry, MLPCN library (AID 624256);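 on GFP+ MAC1+ double positive: cells exposed to compound for four days before flow analysis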;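 on normalized GFP-positive differentiation: cells exposed to compound for four days before flow analysis; 0% = DMSO wells and 100% = fulvestrant positive control at 5 µM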
# Details: ER-HoxA9 myeloid progenitors, lysozyme-GFP differentiation, at 10 µM; GFP+ MAC1+ double positive: measured here: differentiation confirmed by MAC1 staining, stronger effect = higher value; normalized GFP-positive differentiation: stronger effect = higher value
SMILES,GFP+ MAC1+ double positive [%],outcome,normalized GFP-positive differentiation
CC(OC(=O)CCc1nc(=O)c2ccccc2n1C)C(=O)NCc1ccc2c(c1)OCO2 (centres undefined),0.9,inactive,–
O=C(c1ccccc1)N1CCC(CC2CC(c3ccc(Cl)cc3)=NO2)(C(=O)NCC2CCCCC2)CC1 (centres undefined),1.5,inactive,–
Cc1cc(=O)oc(C)c1C(=O)NCc1ccc(F)cc1,9.2,inactive,–
Cc1ccc(S(=O)(=O)NCCNC(C)c2ccc(Br)cc2)cc1 (centres undefined),1,inactive,–
Nc1ncnc2c1ncn2[C@@H]1O[C@H](C(=O)N2CCCN(Cc3ccccc3F)CC2)[C@@H](O)[C@H]1O,1.3,inactive,–
O=C(NCc1ccccc1)C(c1ccc(F)cc1)N1CCN(C(=O)C2CCCO2)CC1 (centres undefined),0.2,inactive,–
CC(C)c1nc2ccc(C(=O)O)cc2[nH]1,15,–,15.9% (active)
O=C(N[C@H]1CC[C@H](CC(=O)N2CCCCC2)O[C@@H]1CO)c1cccc(F)c1,1.6,inactive,–
O=C(Nc1ccccc1C(=O)N1CCCCCC1)c1ccccc1Cl,0.1,inactive,–
COC(=O)[C@@]12C[C@@H](CC(=O)NCCCCc3ccccc3)C(=O)N(Cc3ccccc3)C1=CCC(C)(C)C2,3.1,inactive,–
O=c1nc(NO)ccn1C1CCCO1 (centres undefined),1.8,inactive,–
CCOC(=O)C1=CC[C@@H](c2ccccc2)N(S(=O)(=O)c2ccc(C)cc2)[C@H]1c1ccc(CC)cc1,0.9,inactive,–
C/C(=N\NC(=O)c1ccc(CSc2nc(C)cc(C)n2)cc1)C1CCCCC1,1.3,–,21.9% (active)
CCOC(=O)c1c(-c2ccccc2)oc2ccc(OCC(=O)NN)cc12,1.9,–,26.6% (active)
COC(=O)C[C@H]1C=C[C@H](NC(=O)c2ccc(F)cc2)[C@@H](CO)O1,3.2,inactive,–
CC1=C(C(=O)N2CCOCC2)CC(CC(=O)NCc2cccs2)C(=O)N1CCCN1CCCC1=O (centres undefined),1.4,inactive,–
CCc1nc2ccc(C(=O)NC3CCN(Cc4ccccc4)CC3)cn2c1N(C)CCN1CCOCC1,1.3,inactive,–
CCOc1ccc(Cl)cc1-c1cc(C(=O)NCc2cccs2)[nH]n1,1.7,inactive,–
COc1ccc(OC)c(CN2C(=O)CCC2(C)c2nnnn2Cc2ccccc2)c1 (centres undefined),0.7,inactive,–
O=C(O)Cc1ccc(-c2ccccc2)cc1,2.6,–,92.4% (active)
CCCNC(=O)c1cc2c(c(-c3cccc(-c4ccc(C#N)cc4)c3)n1)[C@@H](CCO)N(C(=O)CC)C2,0.7,inactive,–

SMILES,GFP+ MAC1+ double positive [%],outcome,normalized GFP-positive differentiation
CN(CC(=O)Nc1ccc(Cl)c(C(F)(F)F)c1)C(=O)CCC(=O)c1ccccc1,1,inactive,–
CCOc1ccc(Cn2nnc(C(=O)Nc3ccc(OC)cc3OC)c2N)cc1,12.5,–,38% (active)
CCc1nc2c(OCCOc3ccccc3)cccn2c1N(C)C(=O)c1cccs1,0.5,inactive,–
CCCCOCCCNC(=O)C[C@@H]1C[C@@]2(C(=O)OCC)CCCC=C2N(CCC2=CCCCC2)C1=O,1.7,inactive,–
Oc1cccc2cc(-c3ccncc3)cnc12,0.7,inactive,–
Cc1ccc(S(=O)(=O)N2CCCCC2)cc1NC(=O)c1cccnc1,1.2,inactive,–
CCc1ccc([C@@H]2CC(=O)[C@@H]3CN(S(=O)(=O)c4ccc(C)cc4)[C@H](c4ccc(Cl)cc4)C[C@@H]3N2S(=O)(=O)c2ccc(C)cc2)cc1,1.2,inactive,–
Nc1nc2ncccn2c1-c1ccccc1,2.1,inactive,–
COc1ccc(Sc2ccc(NC(=O)c3cccc(Cl)c3)cc2C#N)cc1,1.1,inactive,–
COC(=O)[C@]12CCCCC=C1N(Cc1ccc3c(c1)OCO3)C(=O)[C@H](CC(=O)NCc1cccs1)C2,0.4,inactive,–
O=C1C=CN2CCCC2CC1 (centres undefined),1.2,–,7.96% (active)
CCOC(=O)C1=C(CN2CCc3ccccc32)NC(=O)NC1c1cc(C)ccc1C (centres undefined),0.5,inactive,–
CN(C)CCCOc1ccc(-c2ccc3nccn3c2)cn1,0.4,inactive,–
CCc1noc(C)c1C(=O)Nc1nc(-c2ccccc2)cs1,2.2,–,32.2% (active)
CC(C)C1Cc2[nH][nH]c(=O)c2C(c2ccc(Cl)cc2)O1 (centres undefined),1.1,inactive,–
CC(C)CNC(=O)COC(=O)/C=C/c1ccco1,0.7,inactive,–
Cc1nn(C)cc1N1C(=O)c2cccc3c(N)ccc(c23)C1=O,4.9,–,289% (active)
Cc1ccc(S(=O)(=O)N2CC[C@H]3[C@@H](C2)C(=O)C[C@@H](c2ccccc2)N3S(=O)(=O)c2ccc(C)cc2)cc1,2.5,inactive,–
Cn1c(=O)c2cc(NC(=O)NCCc3cccs3)ccc2n1Cc1cccc(C(F)(F)F)c1,1.6,inactive,–
CC1(C(=O)Nc2ccc3c(c2)OCCO3)CSCC(=O)N1CCOc1ccccc1 (centres undefined),3.3,inactive,–
CCCCCCCCN1C(=O)[C@H](CC(=O)NCc2cccc3ccccc23)C[C@@]2(C(=O)OC)CCCCC=C12,1.4,inactive,–

# Source: PubChem BioAssay AID624256 (NMMLSC, 2012)
